The structures appear in SMILES notation. Records with an inconclusive call do not appear. Active and inactive are the calls of the source. Unless noted, the call rests on the fitted dose curve; in most records, active means well fitted inhibition curve with a large enough effect; inconclusive means small, poorly fitted or top-dose-only effect; inactive means no such curve, though single readings can be large or run the other way.

Experiment [1] can be described thus: qHTS profiling of the MIPE4 collection as inhibitors of Plasmodium falciparum (DD2) proliferation (AID 743345; call rule not given here). The settings on record: P. falciparum Dd2 in erythrocytes, SYBR Green DNA, 72 h; at 28.5 µM (top of the series) unless noted. Put shortly: (§1)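 Parasite DNA was quantified by SYBR Green I fluorescence (ex 485, em 535 nm) after overnight lysis in saponin/Triton buffer at room temperature. Cultures at 0.3% parasitemia and 2.5% hematocrit were first exposed to compound for 72 h at 37 C; signals were normalised to artemisinin (0.29 uM) and vehicle wells.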

Experiment [2] in a line: qHTS profiling of the MIPE4 collection as inhibitors of Plasmodium falciparum (DD2) proliferation (Rep 2) (AID 743346; call rule not given here). The following applies: P. falciparum Dd2 in erythrocytes, SYBR Green DNA, 72 h; at 28.5 µM (top of the series) unless noted. Put shortly: as §1
Experiment [3] can be described thus: High-throughput drug toxicity screening in the BPDCN cell line Gen2.2 (AID 1224824; call rule not given here;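 further: cells exposed to compounds for 48 h before reading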). The following applies: Gen2.2 BPDCN cells; at 45.8 µM (top of the series) unless noted. Put shortly:
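CellTiter-Glo luminescence after 48 h compound exposure of Gen2.2 cells; percent activity set with DMSO as 100% and bortezomib (9.2 uM final) as 0%. Cells seeded at 500 per well, RPMI + 10% FBS, 37 °C.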

A short description of experiment [4]: High-throughput drug toxicity screening in the BPDCN cell line Cal-1 (AID 1224825; call rule not given here). The settings on record: Cal-1 BPDCN cell viability, qHTS; at 45.8 µM (top of the series) unless noted. Put shortly: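 CellTiter-Glo luminescence after 48 h compound exposure; percent activity scaled with DMSO as 100% and bortezomib (9.2 uM final) as 0%. Cal-1 cells seeded at 500/well in RPMI, 10% FBS, no phenol red.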
(qHTS replaces the single test concentration by a dilution series.)

A short description of experiment [5]: qHTS assay for measurement of the activity of small molecule inhibitors on Zika virus induced Caspase-3 activity in human astrocytoma cells (AID 1224859).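 Further: plate controls were ZIKV-infected untreated cells for no effect and uninfected cells for full effect.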 In outline:
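Human SNB-19 astrocytoma cells in RPMI 1640 with 10% FBS receive compound one hour ahead of Zika virus at 2 FFU/cell. After 6 h infection, caspase-3/7 activity is detected by Caspase-Glo luminescence.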

A short description of experiment [6]: qHTS Screen of the MIPE 4.0 Collection Against Ewings Sarcoma (RDES) (AID 1259252). Further: nearly all actives have a fitted effect of over 35% in size. Further: potency means the concentration at half of the fitted maximal effect. In outline: (§2)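 Dose series incubated 48 h with cells in RPMI plus 5% FBS, glutamine and penicillin/streptomycin; cell viability then quantified via CellTiter-Glo.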
Experiment [7] in a line: qHTS Screen of the MIPE 4.0 Collection Against Ewings Sarcoma (TC71) (AID 1259253). Further: nearly all actives have a fitted effect of over 40% in size. Further: potency means the concentration at half of the fitted maximal effect. In outline:
as §2

The nature of experiment [8]: qHTS Screen of the MIPE 4.0 Collection Against Ewings Sarcoma (EW8) (AID 1259255). Further: nearly all actives have a fitted effect of over 35% in size. Further: potency means the concentration at half of the fitted maximal effect.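 On viability: 100% = DMSO-treated cells and 0% = medium-only wells without cells.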 Put shortly:
as §2

Experiment [9] is described as follows: qHTS profiling of the MIPE4 collection as inhibitors of Plasmodium falciparum (HB3) proliferation (AID 743347; call rule not given here;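 further: plate controls were DMSO vehicle wells for no effect and artemisinin wells for full effect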). The following applies: P. falciparum HB3 in erythrocytes, SYBR Green DNA, 72 h; at 28.5 µM (top of the series) unless noted. Put shortly:
as §1

For `COc1ccc(C=Cc2cc(OC)c(OC)c(OC)c2)cc1NC(=O)[C@H](N)CO`, the parasite growth remaining, % of DMSO control (lower = more inhibition) in [1] is 75.1%. Besides, the parasite growth, % of control (lower = inhibition) in experiment [2] amounted to 79.9%. In [3], the cell viability, % of control (lower = more cytotoxic) was determined as 6.82%. In addition, in experiment [4], the viability (% of control) was 7.97%. For the same molecule, the Potency entry in [5] is “inactive”. Moreover, the Potency is 0.0023 µM (active) in experiment [6], 0.0033 µM (active) in experiment [7] and 0.0042 µM (active) in [8].
For `O=C(O)C[C@H](O)C[C@H](O)C=Cc1c(C2CC2)nc2ccccc2c1-c1ccc(F)cc1`, in experiment [1], the parasite growth remaining, % of DMSO control (lower = more inhibition) came to 92.7%. Besides, the parasite growth, % of control (lower = inhibition) in experiment [2] stood at 67%. Moreover, the growth, % of control in experiment [9] was 86.6%. For the same molecule, in experiment [3], the cell viability, % of control (lower = more cytotoxic) turned out to be 4.71%. The viability (% of control) in [4] stood at 38.9%. Moreover, the Potency entry in [5] is “inactive”. Besides, the values for the Potency in experiment [6], in experiment [7] and in [8] were 2.64 µM (active), 1.87 µM (active) and 3.72 µM (active), respectively.
With `CN(C)CCN1C(=O)c2cccc3cc(N)cc(c23)C1=O`, in [1], the parasite growth remaining, % of DMSO control (lower = more inhibition) is 12.6%. The same molecule yielded a parasite growth, % of control (lower = inhibition) in experiment [2] of 10.8%. Besides, the growth, % of control in experiment [9] worked out at 9.26%. Besides, in experiment [3], the cell viability, % of control (lower = more cytotoxic) was determined as 5.29%. Besides, the viability (% of control) in experiment [4] stood at 4.08%. For the same molecule, the Potency entry in [5] was “inactive”. Besides, the Potency in experiment [6] was 16.6 µM (active); in [7], 14.8 µM (active); in [8], 1.66 µM (active).
As for `C=C(C)[C@@H]1CC[C@]2(C(=O)O)CC[C@]3(C)[C@H](CC[C@@H]4[C@@]5(C)CC[C@H](O)C(C)(C)[C@@H]5CC[C@]43C)[C@@H]12`, in [1], the parasite growth remaining, % of DMSO control (lower = more inhibition) is 20.6%. In experiment [3], the cell viability, % of control (lower = more cytotoxic) turned out to be 61.6%. The viability (% of control) in experiment [4] amounted to 85.4%. The Potency result in [5], in experiment [6], in experiment [7] and in [8] was “inactive” each time.
For the molecule `Cc1nc(NC(=O)N2CCC[C@@H]2C(N)=O)sc1-c1ccnc(C(C)(C)C(F)(F)F)c1`, the parasite growth remaining, % of DMSO control (lower = more inhibition) in experiment [1] came out at 36.1%. Besides, the parasite growth, % of control (lower = inhibition) in [2] was 24%. Besides, the cell viability, % of control (lower = more cytotoxic) in experiment [3] is 21%. The viability (% of control) in experiment [4] is 65.8%. Moreover, the Potency result in [5] was “inactive”. The Potency is 1.48 µM (active) in [6], 11.8 µM (active) in experiment [7] and 23.5 µM (active) in [8].
In the case of `COc1cc(OC)c(C=CS(=O)(=O)Cc2ccc(OC)c(NCC(=O)O)c2)c(OC)c1`, the parasite growth remaining, % of DMSO control (lower = more inhibition) in experiment [1] turned out to be 82.7%. Also, in experiment [2], the parasite growth, % of control (lower = inhibition) is 77.6%. Moreover, the growth, % of control in experiment [9] came out at 68.2%. In addition, in experiment [3], the cell viability, % of control (lower = more cytotoxic) turned out to be 5.33%. The viability (% of control) in experiment [4] was 8.09%. Further, the Potency result in experiment [5] was “inactive”. Besides, the values for the Potency in experiment [6], in [7] and in experiment [8] were 0.0935 µM (active), 0.187 µM (active) and 0.235 µM (active), respectively.
As to `O=C1c2cccc(O)c2C(=O)c2c(O)cc(CO)cc21`, the cell viability, % of control (lower = more cytotoxic) in experiment [3] came to 161%. In addition, in experiment [4], the viability (% of control) is 116%. Also, the Potency result in experiment [5], in experiment [6], in [7] and in experiment [8] was “inactive” each time.
Turning to `O=C(O)[C@H](CC(=O)N1C[C@@H]2CCCC[C@H]2C1)Cc1ccccc1`, the parasite growth remaining, % of DMSO control (lower = more inhibition) in [1] worked out at 103%. In [2], the parasite growth, % of control (lower = inhibition) worked out at 69.7%. This molecule also gave a growth, % of control in experiment [9] of 57.9%. Besides, the cell viability, % of control (lower = more cytotoxic) in [3] amounted to 133%. Moreover, the viability (% of control) in [4] is 89.5%. Further, the Potency result in experiment [5], in [6], in experiment [7] and in [8] was “inactive” throughout.
On to `CC(C)C[C@H](NC(=O)CNC(=O)c1cc(Cl)ccc1Cl)B1OC(=O)CC(CC(=O)O)(C(=O)O)O1` (some centres undefined), for which, in [1], the parasite growth remaining, % of DMSO control (lower = more inhibition) turned out to be 7.15%. Moreover, in experiment [2], the parasite growth, % of control (lower = inhibition) amounted to 7.43%. The growth, % of control in [9] worked out at 8.02%. The cell viability, % of control (lower = more cytotoxic) in [3] amounted to 4.85%. Further, the viability (% of control) in experiment [4] was 3.61%. The Potency result in [5] was “inactive”. Also, the Potency in [6] is 0.235 µM (active); in experiment [7] it was 0.235 µM (active); in [8], 0.118 µM (active).

The values above are taken from PubChem BioAssay (NCATS).
